Experimental data from PubChem BioAssay AID1159580 (chemical genetic matrix, 2015).
Several values for one entry are separate records, joined by “and”; a condition that tells them apart may be missing. Equal values may be shown once. About 2,000 (36%) of roughly 5,500 compounds were called active. Roughly 18% stayed inconclusive and do not appear here. Cut-off read from the data, not from the text of the source: active = normalized growth mostly below about 0.91 (no sharp cut-off); inconclusive = no clear call, values can overlap the other calls; inactive = mostly above about 0.92. Some of the results follow.

Assay: chemical genetic growth profiling, strain panel (AID 1159580);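 note: tested at 20 µM; growth read once vehicle control cultures reached saturation at 30 °C; 1 = growth at the plate median or of vehicle wells; lower values mean less growth of the strain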
Conditions: S. cerevisiae deletion strains, growth OD

Measured: normalized growth

C=C(C)[C@H]1CC=C(C(=O)O)CC1
active: locus YBR021W, strain FUR4, stronger effect = lower value 0.82 | locus YDL185W, strain tfp1, stronger effect = lower value 0.871 | locus YDR195W, strain ref2 0.844 | locus YGL078C, strain dbp3, stronger effect = lower value 0.804 | locus YGR252W, strain gcn5, stronger effect = lower value 0.606 | locus YHR079C, strain IRE1, stronger effect = lower value 0.703 | locus YIL125W, strain kgd1, stronger effect = lower value 0.78 | locus YJR066W, strain TOR1, stronger effect = lower value 0.747
0.997 (inactive) and 0.788 (active): locus YHR030C, strain SLT2, stronger effect = lower value
inactive: locus YAL013W, strain DEP1, stronger effect = lower value 1.01 | locus YAL021C, strain ccr4, stronger effect = lower value 0.968 | locus YAL026C, strain drs2, stronger effect = lower value 0.958 | locus YAL030W, strain snc1, stronger effect = lower value 0.985 | locus YBL061C, strain skt5, stronger effect = lower value 0.986 | locus YBR009C, strain hhf1, stronger effect = lower value 0.939 | locus YBR023C, strain chs3, stronger effect = lower value 0.985 | locus YBR171W, strain sec66, stronger effect = lower value 0.961 | locus YBR229C, strain ROT2, stronger effect = lower value 1.01 | locus YBR231C, strain swc5, stronger effect = lower value 0.939 | locus YBR279W, strain paf1, stronger effect = lower value 0.972 | locus YCL011C, strain gbp2, stronger effect = lower value 0.973 | locus YCL016C, strain dcc1, stronger effect = lower value 0.979 | locus YCL029C, strain bik1, stronger effect = lower value 0.938 | locus YCL061C, strain MRC1, stronger effect = lower value 0.944 | locus YCL069W, strain vba3, stronger effect = lower value 0.984 | locus YCR088W, strain abp1, stronger effect = lower value 0.994 | locus YDL005C, strain med2, stronger effect = lower value 0.97 | locus YDL035C, strain GPR1, stronger effect = lower value 0.926 | locus YDL040C, strain nat1, stronger effect = lower value 0.995 | locus YDL074C, strain BRE1, stronger effect = lower value 0.945 | locus YDL101C, strain DUN1, stronger effect = lower value 0.976 | locus YDL134C, strain PPH21, stronger effect = lower value 0.944 | locus YDL192W, strain arf1, stronger effect = lower value 0.957 | locus YDR001C, strain nth1, stronger effect = lower value 0.986 | locus YDR069C, strain doa4, stronger effect = lower value 0.999 | locus YDR101C, strain arx1, stronger effect = lower value 0.926 | locus YDR137W, strain rgp1, stronger effect = lower value 1.04 | locus YDR159W, strain sac3, stronger effect = lower value 0.94 | locus YDR162C, strain NBP2, stronger effect = lower value 0.989 | locus YDR297W, strain sur2, stronger effect = lower value 0.971 | locus YDR318W, strain mcm21, stronger effect = lower value 0.938 | locus YDR334W, strain swr1, stronger effect = lower value 0.971 | locus YDR335W, strain msn5, stronger effect = lower value 0.975 | locus YDR388W, stronger effect = lower value 0.952 | locus YDR392W, strain spt3, stronger effect = lower value 0.934 | locus YDR502C, strain sam2, stronger effect = lower value 0.926 | locus YEL003W, strain gim4, stronger effect = lower value 0.943 | locus YEL037C, strain rad23, stronger effect = lower value 0.988 | locus YEL061C, strain CIN8 (second series), stronger effect = lower value 0.991 | locus YEL061C, strain CIN8, stronger effect = lower value 1 | locus YER015W, strain faa2, stronger effect = lower value 0.98 | locus YER016W, strain bim1, stronger effect = lower value 0.992 | locus YER110C, stronger effect = lower value 0.925 | locus YER111C, strain swi4, stronger effect = lower value 0.98 | locus YER155C, strain BEM2 (second series), stronger effect = lower value 1 | locus YER155C, strain BEM2, stronger effect = lower value 0.947 | locus YER167W, strain BCK2, stronger effect = lower value 0.978 | locus YFR010W, strain ubp6, stronger effect = lower value 0.978 | locus YGL086W, strain mad1, stronger effect = lower value 0.965 | locus YGL167C, strain pmr1, stronger effect = lower value 0.978 | locus YGL173C, strain kem1, stronger effect = lower value 0.949 | locus YGL227W, strain vid30, stronger effect = lower value 0.975 | locus YGL240W, strain doc1, stronger effect = lower value 0.956 | locus YGL248W, strain PDE1, stronger effect = lower value 0.97 | locus YGL253W, strain hxk2, stronger effect = lower value 0.944 | locus YGR135W, strain pre9, stronger effect = lower value 0.903 | locus YHR013C, strain ard1, stronger effect = lower value 0.993 | locus YHR027C, strain rpn1, stronger effect = lower value 0.96 | locus YHR079C, strain IRE1 (second series), stronger effect = lower value 0.941 | locus YHR094C, strain hxt1, stronger effect = lower value 0.955 | locus YHR129C, strain ARP1, stronger effect = lower value 0.984 | locus YHR142W, strain chs7, stronger effect = lower value 0.96 | locus YHR200W, strain rpn10, stronger effect = lower value 0.961 | locus YIL066C, strain RNR3, stronger effect = lower value 0.963 | locus YIL073C, strain SPO22, stronger effect = lower value 0.978 | locus YIR030C, strain dcg1, stronger effect = lower value 0.961 | locus YJL092W, strain hpr5, stronger effect = lower value 0.983 | locus YJL095W, strain BCK1 (second series), stronger effect = lower value 0.985 | locus YJL115W, strain asf1, stronger effect = lower value 0.983 | locus YJL129C, strain trk1, stronger effect = lower value 0.911 | locus YJL134W, strain LCB3, stronger effect = lower value 0.996 | locus YJL154C, strain vps35, stronger effect = lower value 0.99 | locus YJL164C, strain tpk1, stronger effect = lower value 0.97 | locus YJL166W, strain qcr8, stronger effect = lower value 0.981 | locus YJL168C, strain set2, stronger effect = lower value 0.968 | locus YJL187C, strain SWE1 (second series), stronger effect = lower value 0.955 | locus YJR043C, strain POL32, stronger effect = lower value 0.916 | locus YKL009W, strain mrt4, stronger effect = lower value 0.954
0.98 (inactive) and 0.786 (active): locus YJL095W, strain BCK1, stronger effect = lower value
